Test results taken from PubChem BioAssay AID588442 (The Scripps Research Institute Molecular Screening Center, 2011).
Results with a measured potency or affinity are listed apart. Where a structure was tested more than once in an assay, its records may differ in their call. Unmarked numbers belong to inactive results. Active and inactive are the calls of the source.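 Rule for the calls: active = EC50 of 10 µM or lower; inactive = EC50 above 10 µM or not measured.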

Experiment: optical interference in Abeta FP readout, dose response, artefact control for IDE activator project, biochemical, fluorescence polarization (AID 588442)
Details: FP artifact counterscreen, fluorescein-Abeta, no enzyme activity

| Structure (SMILES) | EC50 |
| --- | --- |
| C#CCOCCOCCOCCNc1nc(N2CCN(C(=O)CCCCCCCCCCNC(=O)[C@H](CCCCN)n3cc(CCO)nn3)CC2)nc(N2CCN(C(=O)CCCCCCCCCCNC(=O)[C@H](CCCN=C(N)N)n3cc(C[C@@H](C)CC)nn3)CC2)n1 | > 55.9 µM |
| C#CCOCCOCCOCCNc1nc(N2CCN(C(=O)CCCCCCCCCCNC(=O)[C@@H](CCSC)n3cc(CCO)nn3)CC2)nc(N2CCN(C(=O)CCCCCCCCCCNC(=O)[C@H](CO)n3cc(CCCCCN)nn3)CC2)n1 | > 56 µM |
| C#CCOCCOCCOCCNc1nc(N2CCN(C(=O)CCCCCCCCCCNC(=O)Cn3cc(CCCCCN)nn3)CC2)nc(N2CCN(C(=O)CCCCCCCCCCNC(=O)[C@H](CO)n3cc(CCCSC)nn3)CC2)n1 | > 54.7 µM |
| C[n+]1c2cc(N)ccc2cc2ccc(N)cc21 | 0.576 µM (active) |
| C#CCOCCOCCOCCNc1nc(N2CCN(C(=O)CCCCCCCCCCNC(=O)[C@H]([C@@H](C)CC)n3cc(CCCCCN)nn3)CC2)nc(N2CCN(C(=O)CCCCCCCCCCNC(=O)[C@H]([C@@H](C)CC)n3cc(CCCCN=C(N)N)nn3)CC2)n1 | > 55.9 µM |
| C#CCOCCOCCOCCNc1nc(N2CCN(C(=O)CCCCCCCCCCNC(=O)Cn3cc(CCCCCN)nn3)CC2)nc(N2CCN(C(=O)CCCCCCCCCCNC(=O)Cn3cc(C[C@@H](C)O)nn3)CC2)n1 | > 54.7 µM |
| C#CCOCCOCCOCCNc1nc(N2CCN(C(=O)CCCCCCCCCCNC(=O)Cn3cc(C[C@@H](C)O)nn3)CC2)nc(N2CCN(C(=O)CCCCCCCCCCNC(=O)[C@H](CCCN=C(N)N)n3cc(C[C@@H](C)CC)nn3)CC2)n1 | > 55.9 µM |
| C#CCOCCOCCOCCNc1nc(N2CCN(C(=O)CCCCCCCCCCNC(=O)[C@H]([C@@H](C)CC)n3cc(CCCCN=C(N)N)nn3)CC2)nc(N2CCN(C(=O)CCCCCCCCCCNC(=O)[C@@H]([C@H](C)O)n3cc(C)nn3)CC2)n1 | > 54.7 µM |
| C#CCOCCOCCOCCNc1nc(N2CCN(C(=O)CCCCCCCCCCNC(=O)Cn3cc(CCCCCN)nn3)CC2)nc(N2CCN(C(=O)CCCCCCCCCCNC(=O)[C@H]([C@@H](C)CC)n3cc(CCCCCN)nn3)CC2)n1 | > 55.9 µM |
| C#CCOCCOCCOCCNc1nc(N2CCN(C(=O)CCCCCCCCCCNC(=O)[C@H](CO)n3cc(CCCSC)nn3)CC2)nc(N2CCN(C(=O)CCCCCCCCCCNC(=O)[C@H](CCCCN)n3cc(CCO)nn3)CC2)n1 | > 55.9 µM |
